# System: human monocyte-derived macrophages (polarized)
# Experiment: cell shape (eccentricity) Z-score vs DMSO control; higher = more elongated, M2-like morphology
# Settings: 5 µM, 24 h, cytokines present during treatment
# Protocol: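 Primary-screen hits were rescreened on polarized hMDMs with the differentiating cytokines (IL-4 + IL-13 or IFNg + TNFa) kept in the medium during treatment with compound at 5 uM for 24 h. The eccentricity Z-score vs DMSO wells is averaged over experiments.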
# [1] = macrophage state: M2-polarized (IL-4 + IL-13)
# [2] = macrophage state: M1-polarized (IFNg + TNFa)
smiles,measurement,setting,value
C=C1C(=O)OC2CC3(C)CCC=C(CO)C3CC12 (stereo unspecified),cell shape (Z-score),[1],-5.59
CN(C)c1ccc(C(=C2C=CC(=[N+](C)C)C=C2)c2ccc(N(C)C)cc2)cc1,cell shape (Z-score),[1],-9.83
CC(=O)O[C@@H]1C[C@H]2C(C)(C)C(=O)CC[C@]2(C)[C@H]2CC[C@@]3(C)[C@H](c4ccoc4)OC(=O)[C@H]4O[C@]43[C@@]21C,cell shape (Z-score),[1],-5.73
CC1(C)CCC(C)(C)c2cc(C(=O)Nc3ccc(C(=O)O)cc3)ccc21,cell shape (Z-score),[2],-9.74
COC(=O)Nc1nc2cc(Sc3ccccc3)ccc2[nH]1 [Fenbendazole],cell shape (Z-score),[1],-14.3
COCCCC/C(=N\OCCN)c1ccc(C(F)(F)F)cc1,cell shape (Z-score),[1],-6
CCN(CCCCOC(=O)c1ccc(OC)c(OC)c1)C(C)Cc1ccc(OC)cc1 (stereo unspecified),cell shape (Z-score),[1],-4.84
COc1ccc(N(C(=O)c2ccccc2)S(=O)(=O)c2cc(OC)ccc2OC)cc1,cell shape (Z-score),[2],-2.07
C[C@@]1(C(=O)Nc2ccc(F)nc2)CCCN1c1nc(Nc2cc(C3CC3)n[nH]2)c2cccn2n1,cell shape (Z-score),[2],5.79
CCCCOC(=O)c1ccc(N)cc1,cell shape (Z-score),[2],-0.788
c1ccc2c(Oc3nc(Nc4ccc(N5CCOCC5)cc4)c4ncn(C5CCCCC5)c4n3)cccc2c1,cell shape (Z-score),[2],9.34
O=c1ncccn1[C@@H]1O[C@H](CO)[C@@H](O)[C@H]1O,cell shape (Z-score),[2],-0.513
O=S(=O)(c1cccc2cnccc12)N1CCNCC1,cell shape (Z-score),[2],3.08
COc1ccc(-c2cc(=O)c3c(O)cc(OC)c(OC)c3o2)c(OC)c1,cell shape (Z-score),[2],-4.83
COc1ccc(S(=O)(=O)N(C(C)=O)c2ccccc2/C=C/c2cc[n+]([O-])cc2)cc1,cell shape (Z-score),[1],-2.29
COc1cc(C=O)cc2c1[nH]c1ccccc12,cell shape (Z-score),[1],-3.04
Nc1nc(N)c2nc(-c3cccc(O)c3)c(-c3cccc(O)c3)nc2n1,cell shape (Z-score),[2],2.64
Cn1c([N+](=O)[O-])cnc1COC(N)=O,cell shape (Z-score),[2],-4.21
CCOc1nc2cccc(C(=O)OC(C)OC(=O)OC3CCCCC3)c2n1Cc1ccc(-c2ccccc2-c2nn[nH]n2)cc1 (stereo unspecified),cell shape (Z-score),[1],-2.81
CCCSc1ccc2[nH]c(NC(=O)OC)nc2c1,cell shape (Z-score),[1],-6.38
COc1cc(C2OC(c3cc(OC)c(OC)c(OC)c3)C(C)C2C)cc(OC)c1OC (stereo unspecified),cell shape (Z-score),[2],4.93
CNCCC(Oc1ccc(C(F)(F)F)cc1)c1ccccc1 (stereo unspecified),cell shape (Z-score),[1],7.81
CCCCCCCCCCC(C)(C)C(=O)Nc1c(OC)cc(OC)cc1OC,cell shape (Z-score),[2],-3.18
CCCc1c(OCC(O)COc2ccc3c(=O)cc(C(=O)O)oc3c2CCC)ccc(C(C)=O)c1O (stereo unspecified),cell shape (Z-score),[1],-2.27
CCCCc1ccc2[nH]c(NC(=O)OC)nc2c1,cell shape (Z-score),[1],0.889
Nc1ncnc2n[nH]c(Nc3ccc(F)cc3)c12,cell shape (Z-score),[2],3.71
CC1Nc2ccc(Cl)cc2S(=O)(=O)N1 (stereo unspecified),cell shape (Z-score),[1],-1.89
COc1ccc(C[C@H](N)C(=O)N[C@H]2[C@@H](O)[C@H](n3cnc4c(N(C)C)ncnc43)O[C@@H]2CO)cc1,cell shape (Z-score),[1],-12.5
COCCCOc1ccnc(C[S+]([O-])c2nc3ccccc3[nH]2)c1C (stereo unspecified),cell shape (Z-score),[1],1.52
C=C1CC[C@@H]2[C@](C)(CO[C@@H]3O[C@H](CO)[C@@H](O)[C@H](O)[C@H]3O)CCC[C@@]2(C)[C@@H]1CCC1=CCOC1=O,cell shape (Z-score),[2],-4.62
CCCCCCCCc1ccc(CCC(N)(CO)CO)cc1,cell shape (Z-score),[1],-15.5
Nc1nc2c(ncn2COCCO)c(=O)[nH]1,cell shape (Z-score),[2],-5.79
O=C(O[C@@H]1Cc2c(O)cc(O)cc2O[C@@H]1c1cc(O)c(O)c(O)c1)c1cc(O)c(O)c(O)c1,cell shape (Z-score),[2],-2.7
COC(=O)Nc1nc2cc(Sc3ccccc3)ccc2[nH]1,cell shape (Z-score),[1],-6.87
C#CC1(OCC(O)CN2CCN(c3cccc(C(F)(F)F)c3)CC2)CCCCC1 (stereo unspecified),cell shape (Z-score),[1],3.74
O=C(O)CN1C(=O)c2cccc3cccc(c23)C1=O,cell shape (Z-score),[1],9.63
COc1ccc([C@H]2CNC(=O)C2)cc1OC1CCCC1,cell shape (Z-score),[2],-2.33
N[C@@H](CC(=O)N1CCn2c(nnc2C(F)(F)F)C1)Cc1cc(F)c(F)cc1F,cell shape (Z-score),[2],2.26
O=C(CCCCCCC(=O)Nc1ccccc1)NO,cell shape (Z-score),[2],-0.801
O=C(O)c1ccc2c(c1)nc(Nc1cccc(Cl)c1)c1ccncc12,cell shape (Z-score),[2],9.47
Cn1cc(C2=C(c3cn(CCCSC(=N)N)c4ccccc34)C(=O)NC2=O)c2ccccc21,cell shape (Z-score),[2],17.6
CN1CCN(c2nc(C3=C(c4c[nH]c5ccccc45)C(=O)NC3=O)c3ccccc3n2)CC1,cell shape (Z-score),[2],-0.285
CCCCCCOc1ccccc1C(N)=O,cell shape (Z-score),[2],3.38
CC(C)C[C@@H](C=O)NC(=O)[C@H](CC(C)C)NC(=O)[C@H](CC(C)C)NC(=O)OCc1ccccc1,cell shape (Z-score),[2],4.21
Cc1cc(C(C)(C)CC(C)(C)C)ccc1OCCOCC[N+](C)(C)Cc1ccccc1,cell shape (Z-score),[1],-3.9
O=C(/C=C/c1ccccc1)c1ccc(O)cc1,cell shape (Z-score),[2],8.35

# From the supplement of paper PMC7858590
